Source: PubChem BioAssay
Where “and” joins values, the source holds several entries; their conditions need not be identical. Equal values may be shown once. Results filed as inconclusive are left out. Some structures have more than one record in an assay (separate samples or runs), and their calls can disagree. Calls of active or inactive are those of the source.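 The calls were made as follows, unless noted: active = percent response above a set limit, the screen-wide mean plus 3 SD (cut at about 130% in these data); inactive = the rest.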

Legend:
[1] = yeast TOR pathway RPL19A-GFP modulators, primary screen, cell-based, S. cerevisiae, multiplex flow cytometry (AID 1862; in the data active = percent of DMSO control GFP below about 86%;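 also: lower values mimic rapamycin by blocking the RPL19A rise seen in DMSO cells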); conditions: S. cerevisiae RPL19A-GFP strain, flow cytometry fluorescence, 3 h; at 10 µM; stronger effect = lower value
[2] = modulators of MEP2-GFP levels in yeast, primary screen, S. cerevisiae, multiplex flow cytometry (AID 1867;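 active = GFP response, as percent of the DMSO control, above the screen-wide mean plus 3 SD, about 139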;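 also: median GFP channel fluorescence of barcode-gated MEP2-GFP cells measured by flow cytometry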); conditions: S. cerevisiae MEP2-GFP strain, 3 h, at 10 µM, stronger effect = higher value, 100% means same as DMSO wells
[3] = modulators of CIT2-GFP expression in yeast, primary screen, S. cerevisiae, GFP fusion, multiplex flow cytometry (AID 1870); conditions: 3 h, at 10 µM, stronger effect = higher value;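 also: barcoded CIT2-GFP strain pooled with four other GFP strains with rapamycin as positive control; median GFP fluorescence per well over plate mean of DMSO wells so 100% = DMSO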
[4] = modulators of LAP4-GFP expression in yeast, primary screen, S. cerevisiae, multiplex flow cytometry (AID 1873;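 active = GFP signal, as percent of the solvent control, above the screen mean plus 3 SD, about 149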); conditions: 3 h, at 10 µM, stronger effect = higher value
[5] = modulators of AGP1-GFP expression in yeast TOR pathway, primary screen, cell-based, multiplex flow cytometry, S. cerevisiae (AID 1887;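 active = GFP signal above the screen-wide mean plus 3 SD, that is over about 124.5% of the solvent control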;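 also: AGP1-GFP fusion strain of S. cerevisiae within a five-strain barcoded multiplex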); conditions: 3 h, at 10 µM, stronger effect = higher value
[6] = inhibitors of CD8+ T cell-vesicle binding, pilot screen, LFA-1/ICAM-1 modulator project, MLPCN validation set, flow cytometry (AID 2523;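 active = response below a set limit, under 55% cells CD8-positive and vesicle-bound, and CD8 cells' 90th-percentile brightness under 279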;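 as to vesicle binding response: mean PE anti-B7-1 fluorescence of CD8+ cells relative to row control; 100% = QL9-loaded vesicles with DMSO vehicle in the same plate row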); conditions: 2C mouse CD8+ T cells, at 7 µM, stronger effect = lower value; double positive events: measured here: CD8+/vesicle+ event percentage
[7] = target: Integrin beta-1 (Homo sapiens) + Integrin alpha-4 (Homo sapiens) (UniProt P13612+P05556); assay: inhibition of HUTS-21 binding to VLA-4, pilot screen, VLA-4 allosteric modulator project, U937 cells, HUTS-21 mAb, flow cytometry, validation set (AID 2674;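 active = inhibition above 50%, about 3 SD of the validation set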;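 also: antibody binding induced by the VLA-4 ligand LDV present at three times its Kd; 0% = LDV ligand with antibody and no compound and 100% = antibody without LDV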); conditions: HUTS-21 LIBS mAb binding, at 6.7 µM, stronger effect = higher value, binding induced by LDV ligand
Chain of Integrin beta-1 (Homo sapiens) + Integrin alpha-4 (Homo sapiens) (P05556 whole entry, looked up): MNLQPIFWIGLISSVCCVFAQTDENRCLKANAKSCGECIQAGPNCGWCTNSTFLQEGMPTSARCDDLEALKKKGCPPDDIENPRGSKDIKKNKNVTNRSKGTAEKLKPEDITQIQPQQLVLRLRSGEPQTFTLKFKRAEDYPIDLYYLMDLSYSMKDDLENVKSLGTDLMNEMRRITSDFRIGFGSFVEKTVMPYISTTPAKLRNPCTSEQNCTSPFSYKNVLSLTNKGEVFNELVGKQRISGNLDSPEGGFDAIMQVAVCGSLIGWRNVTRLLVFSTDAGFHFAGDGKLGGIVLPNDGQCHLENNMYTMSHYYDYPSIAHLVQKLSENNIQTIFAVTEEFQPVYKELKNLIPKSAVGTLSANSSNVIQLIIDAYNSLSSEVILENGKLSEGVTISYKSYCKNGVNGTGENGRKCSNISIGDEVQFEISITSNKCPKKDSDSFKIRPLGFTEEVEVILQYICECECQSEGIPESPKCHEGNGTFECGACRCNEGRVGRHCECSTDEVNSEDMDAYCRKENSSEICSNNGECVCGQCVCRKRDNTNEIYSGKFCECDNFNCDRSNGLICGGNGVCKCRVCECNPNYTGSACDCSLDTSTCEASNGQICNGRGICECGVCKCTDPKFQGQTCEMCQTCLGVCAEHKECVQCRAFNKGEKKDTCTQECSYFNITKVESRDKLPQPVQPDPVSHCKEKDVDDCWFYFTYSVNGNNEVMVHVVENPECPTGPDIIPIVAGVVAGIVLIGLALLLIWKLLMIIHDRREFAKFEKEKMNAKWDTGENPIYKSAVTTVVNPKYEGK
Chain of Integrin beta-1 (Homo sapiens) + Integrin alpha-4 (Homo sapiens) (P13612 whole entry, looked up): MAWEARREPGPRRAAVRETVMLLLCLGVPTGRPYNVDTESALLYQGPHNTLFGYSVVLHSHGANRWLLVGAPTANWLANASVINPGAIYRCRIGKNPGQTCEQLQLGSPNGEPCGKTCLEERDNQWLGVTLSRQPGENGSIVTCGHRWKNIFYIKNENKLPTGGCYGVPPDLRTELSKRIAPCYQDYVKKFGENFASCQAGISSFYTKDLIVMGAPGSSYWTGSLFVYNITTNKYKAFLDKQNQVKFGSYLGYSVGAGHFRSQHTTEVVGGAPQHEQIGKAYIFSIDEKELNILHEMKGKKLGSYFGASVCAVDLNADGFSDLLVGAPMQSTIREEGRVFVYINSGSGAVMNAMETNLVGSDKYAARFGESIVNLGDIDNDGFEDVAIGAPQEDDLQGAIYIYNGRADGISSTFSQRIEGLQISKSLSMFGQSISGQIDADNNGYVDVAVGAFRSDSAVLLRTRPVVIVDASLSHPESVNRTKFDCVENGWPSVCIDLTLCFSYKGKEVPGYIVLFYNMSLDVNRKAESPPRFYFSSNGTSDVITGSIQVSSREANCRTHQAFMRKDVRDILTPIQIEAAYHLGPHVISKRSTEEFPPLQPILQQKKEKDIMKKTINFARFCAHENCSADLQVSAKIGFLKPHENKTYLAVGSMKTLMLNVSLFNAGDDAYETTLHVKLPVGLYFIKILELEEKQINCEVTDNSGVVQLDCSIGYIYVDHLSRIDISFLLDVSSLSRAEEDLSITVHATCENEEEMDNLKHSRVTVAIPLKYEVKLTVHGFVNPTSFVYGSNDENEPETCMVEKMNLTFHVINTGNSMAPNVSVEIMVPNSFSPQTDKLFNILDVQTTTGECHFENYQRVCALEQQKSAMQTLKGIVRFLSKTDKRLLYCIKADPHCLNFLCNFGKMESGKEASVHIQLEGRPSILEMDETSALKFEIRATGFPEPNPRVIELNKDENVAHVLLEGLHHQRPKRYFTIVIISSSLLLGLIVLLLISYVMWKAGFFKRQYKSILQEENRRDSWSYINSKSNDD

[8] = superoxide lowering in aged yeast cells, pilot screen, validation compound set (AID 2706;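 active = superoxide response below 65% of plate, a cut near 3 SD across the whole screen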;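 also: yeast exposed to compound for one week at 30 degrees C before staining; 100% = mean of all compound wells on the same plate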); conditions: S. cerevisiae aging, superoxide DHE fluorescence; at 10 µM; stronger effect = lower value
[9] = target: Beta-adrenergic receptor kinase 1 (Homo sapiens) (UniProt P25098); assay: GRK2 binders displacing RNA aptamer, biochemical, validation, human GRK2, bead flow cytometry (AID 488806;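 active = aptamer binding inhibition above 30%, about 3 SD of noise from non-fluorescent compounds; inactive = inhibition at or below 30%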); conditions: bead-bound GRK2, FAM-aptamer displacement, at 10 µM, stronger effect = higher value
Chain of Beta-adrenergic receptor kinase 1 (Homo sapiens) (P25098 whole entry, looked up): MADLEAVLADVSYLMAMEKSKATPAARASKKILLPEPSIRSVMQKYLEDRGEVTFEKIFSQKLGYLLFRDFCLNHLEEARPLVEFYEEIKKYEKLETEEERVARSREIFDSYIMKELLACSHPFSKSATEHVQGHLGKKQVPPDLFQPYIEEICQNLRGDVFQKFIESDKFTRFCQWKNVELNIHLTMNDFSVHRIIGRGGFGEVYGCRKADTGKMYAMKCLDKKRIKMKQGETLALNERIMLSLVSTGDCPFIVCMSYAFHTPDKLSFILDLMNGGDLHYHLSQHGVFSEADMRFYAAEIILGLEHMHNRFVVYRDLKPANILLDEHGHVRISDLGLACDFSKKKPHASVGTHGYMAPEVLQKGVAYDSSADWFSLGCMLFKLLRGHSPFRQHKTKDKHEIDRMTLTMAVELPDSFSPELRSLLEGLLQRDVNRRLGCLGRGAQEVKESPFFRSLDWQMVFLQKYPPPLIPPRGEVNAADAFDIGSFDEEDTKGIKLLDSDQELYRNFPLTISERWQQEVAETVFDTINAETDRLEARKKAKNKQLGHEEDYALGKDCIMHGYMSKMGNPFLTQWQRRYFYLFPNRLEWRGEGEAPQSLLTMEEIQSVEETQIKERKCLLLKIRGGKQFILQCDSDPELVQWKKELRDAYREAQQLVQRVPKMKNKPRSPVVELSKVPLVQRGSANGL

[10] = target: Beta-2 adrenergic receptor (Homo sapiens) (UniProt P07550); assay: beta2AR agonists driving receptor internalization, pilot screen, cell-based, FAP fluorogen, flow cytometry, validation set (AID 504459;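 active = percent response above 42, roughly 3 SD of non-fluorescent test compounds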;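 also: agonist-driven loss of surface beta2AR via internalization measured by FAP dye flow cytometry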); conditions: Am2.2-beta2AR cells, FAP surface receptor flow cytometry; at 10 µM; stronger effect = higher value
Chain of Beta-2 adrenergic receptor (Homo sapiens) (P07550 whole entry, looked up): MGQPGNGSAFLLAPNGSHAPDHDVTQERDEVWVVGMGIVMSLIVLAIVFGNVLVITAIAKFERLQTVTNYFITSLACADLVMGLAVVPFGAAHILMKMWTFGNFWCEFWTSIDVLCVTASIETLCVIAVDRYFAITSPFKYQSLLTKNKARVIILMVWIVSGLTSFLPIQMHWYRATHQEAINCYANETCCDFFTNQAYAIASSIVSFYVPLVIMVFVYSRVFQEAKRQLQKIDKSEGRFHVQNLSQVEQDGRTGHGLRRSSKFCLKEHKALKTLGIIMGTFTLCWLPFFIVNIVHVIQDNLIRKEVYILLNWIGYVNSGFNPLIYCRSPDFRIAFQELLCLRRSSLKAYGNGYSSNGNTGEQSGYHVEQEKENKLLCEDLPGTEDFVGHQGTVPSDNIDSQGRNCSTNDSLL

[11] = target: AP-2 complex subunit beta (Homo sapiens) (UniProt P63010); assay: inhibitors of arrestin peptide binding to AP2, pilot screen, biochemical, validation set, GST-AP2 beads, flow cytometry (AID 504541;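 active = inhibition above 54%, about 3 SD of non-fluorescent compounds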;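 also: AP2 carries R879A mutation and is captured from E. coli lysate; bead-bound FITC arrestin peptide fluorescence measuring arrestin peptide binding to AP2; 0% = DMSO wells and 100% = excess unlabeled arrestin peptide control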); conditions: FITC arrestin peptide, at 10 µM, stronger effect = higher value, AP2 beta2 appendage fragment, R879A mutant
Chain of AP-2 complex subunit beta (Homo sapiens) (P63010 whole entry, looked up, the tested form may be a part, one chain of several): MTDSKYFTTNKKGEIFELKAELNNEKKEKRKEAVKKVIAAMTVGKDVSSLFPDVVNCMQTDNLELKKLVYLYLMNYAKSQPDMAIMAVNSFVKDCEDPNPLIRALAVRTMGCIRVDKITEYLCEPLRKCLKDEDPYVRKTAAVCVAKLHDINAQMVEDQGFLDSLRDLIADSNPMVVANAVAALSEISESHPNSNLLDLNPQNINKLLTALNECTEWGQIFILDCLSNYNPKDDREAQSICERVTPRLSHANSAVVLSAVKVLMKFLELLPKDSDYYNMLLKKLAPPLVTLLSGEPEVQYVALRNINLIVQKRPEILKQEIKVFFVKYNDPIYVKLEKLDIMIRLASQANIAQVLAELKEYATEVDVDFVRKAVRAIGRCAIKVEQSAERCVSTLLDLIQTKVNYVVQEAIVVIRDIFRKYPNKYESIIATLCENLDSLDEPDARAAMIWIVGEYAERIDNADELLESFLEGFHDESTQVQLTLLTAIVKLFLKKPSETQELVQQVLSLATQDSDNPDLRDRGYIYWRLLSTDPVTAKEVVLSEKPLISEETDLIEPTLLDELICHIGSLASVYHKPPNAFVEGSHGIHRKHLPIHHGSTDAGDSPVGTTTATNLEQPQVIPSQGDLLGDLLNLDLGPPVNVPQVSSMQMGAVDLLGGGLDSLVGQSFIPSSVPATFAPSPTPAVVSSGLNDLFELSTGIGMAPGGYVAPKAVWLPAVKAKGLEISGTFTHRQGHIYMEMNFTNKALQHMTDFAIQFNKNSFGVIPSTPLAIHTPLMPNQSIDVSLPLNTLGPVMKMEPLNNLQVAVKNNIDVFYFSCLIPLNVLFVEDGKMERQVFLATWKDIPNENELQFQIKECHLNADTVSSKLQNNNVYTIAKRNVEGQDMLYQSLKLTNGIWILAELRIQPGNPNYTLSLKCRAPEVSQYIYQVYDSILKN

[12] = yeast V-ATPase proton transport modulators, S. cerevisiae, pHLuorin, HTS validation (AID 504600; in the data active = response above about 15%;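 also: plate controls were DMSO for no effect and reference compound for full effect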); conditions: S. cerevisiae pHLuorin cytosolic pH, at 10 µM, stronger effect = higher value
[13] = tested on: anti-desmoglein-3 scFv antibody binding to human DSG3; assay: inhibitors of anti-DSG3 scFv binding to DSG3, pilot screen, biochemical, validation compound set, bead-based, flow cytometry (AID 588368;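 active = binding below the plate cutoff, the plate median minus 3 SD, with a reading above zero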;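 also: signal is the median channel fluorescence of bead-bound GFP antibody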); conditions: Protein G beads, DSG3-Fc, scFv-GFP binding, at 10 µM, stronger effect = lower value
[14] = inhibitors of fungal efflux pumps CDR1, CDR2, MDR1, pilot screen, validation compound set, multiplex, phenotypic (AID 588506;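 active = efflux inhibition above 0.42, the validation set average plus 4 SD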;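 also: Nile Red retained in cells so higher fluorescence means more efflux inhibition; 0 = negative control wells and 1 = enniatin B 25 µM full block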); conditions: S. cerevisiae pump-expressing triplex, Nile Red efflux flow cytometry; at 10 µM; stronger effect = higher value; the pumps come from Candida albicans
[15] = target: ATP-binding cassette sub-family B member 6 (Homo sapiens) (UniProt Q9NP58); assay: ABCB6 transporter inhibitors, pilot screen, K562-ABCB6 cells, flow cytometry, validation set (AID 588550;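 active = inhibition above the screen-wide mean plus 3 SD, about 51%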;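 also: 0% = DMSO wells and 100% = benzethonium chloride 70 µM positive control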); conditions: K562-ABCB6 porphyrin accumulation, 1 h, at 10 µM, stronger effect = higher value
Chain of ATP-binding cassette sub-family B member 6 (Homo sapiens) (Q9NP58 whole entry, looked up): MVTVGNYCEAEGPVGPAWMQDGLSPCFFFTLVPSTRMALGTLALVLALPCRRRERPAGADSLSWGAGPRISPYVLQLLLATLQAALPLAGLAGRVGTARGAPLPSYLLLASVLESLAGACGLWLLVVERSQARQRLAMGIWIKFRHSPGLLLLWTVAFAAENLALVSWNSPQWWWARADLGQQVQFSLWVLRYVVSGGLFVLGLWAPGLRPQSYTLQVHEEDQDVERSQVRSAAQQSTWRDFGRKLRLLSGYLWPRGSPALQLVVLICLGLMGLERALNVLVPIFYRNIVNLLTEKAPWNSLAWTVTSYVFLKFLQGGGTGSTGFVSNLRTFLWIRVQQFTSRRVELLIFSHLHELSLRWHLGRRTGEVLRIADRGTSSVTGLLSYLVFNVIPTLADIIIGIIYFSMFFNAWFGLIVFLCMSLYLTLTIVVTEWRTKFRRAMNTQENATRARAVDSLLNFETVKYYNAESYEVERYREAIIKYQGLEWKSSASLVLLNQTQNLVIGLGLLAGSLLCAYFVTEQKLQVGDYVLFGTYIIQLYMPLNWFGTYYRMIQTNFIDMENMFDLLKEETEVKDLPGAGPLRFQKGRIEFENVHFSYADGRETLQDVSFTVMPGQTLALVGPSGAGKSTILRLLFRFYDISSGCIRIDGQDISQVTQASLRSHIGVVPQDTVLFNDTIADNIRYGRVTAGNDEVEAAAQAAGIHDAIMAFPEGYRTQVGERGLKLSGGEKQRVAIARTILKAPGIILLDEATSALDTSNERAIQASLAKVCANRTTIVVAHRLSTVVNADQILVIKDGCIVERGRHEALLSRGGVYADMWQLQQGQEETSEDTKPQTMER

[16] = promoters of myeloid differentiation in arrested cells, primary screen, cell-based, GFP/MAC1 double positive, flow cytometry, validation set (AID 588685;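 active = differentiation response of at least 50%, scaled between solvent and reference control, from cells with both markers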;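 also: compound exposure lasts four days before antibody staining and flow analysis; 0% = DMSO wells and 100% = 5 µM fulvestrant positive control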); conditions: ER-HoxA9 marrow cells, stronger effect = higher value, normalized: vehicle 0, fulvestrant 100

For `Cc1ccc(C(=O)Nc2ccc(O)cc2C(=O)O)cc1C`, which percent of DMSO control GFP [1] is on record?
The percent of DMSO control GFP was 105% (inactive).

What about the GFP response vs DMSO [2] of the same compound?
Its GFP response vs DMSO is 99.6% (inactive).

And the percent response of DMSO control [3]?
Its percent response of DMSO control is 102% (inactive).

What about the GFP response vs DMSO [4] of the same compound?
Its GFP response vs DMSO is 75.2% (inactive).

What about the GFP response, % of DMSO [5] of the same compound?
The GFP response, % of DMSO was 86.8% (inactive).

And the double positive events [6]?
Its double positive events is 58.8%.

What about the vesicle binding response [6] of the same compound?
The vesicle binding response was 274% (inactive).

What about the inhibition [7] of the same compound?
The inhibition was 9.13% (inactive).

And the superoxide response (% of plate) [8]?
Its superoxide response (% of plate) is 103% (inactive).

And the aptamer binding inhibition [9]?
Its aptamer binding inhibition is 3% (inactive).

And the response [10]?
The response was 51.5% (active).

What about the inhibition [11] of the same compound?
The inhibition was -1.05% (inactive).

And the response [12]?
The response was 1.04% (inactive).

What about the binding (% of control) [13] of the same compound?
Its binding (% of control) is 106% (inactive).

What about the efflux inhibition (fraction of control) [14] of the same compound?
The efflux inhibition (fraction of control) was 0.05 (inactive).

What about the inhibition [15] of the same compound?
Its inhibition is -4% (inactive).

What about the differentiation response [16] of the same compound?
The differentiation response was 5.6% (inactive).

Which results are given for `COc1cc(Cc2cnc(N)nc2N)cc(OC)c1OC`?
percent of DMSO control GFP [1]: 100% (inactive) and 102% (inactive); GFP response vs DMSO [2]: 95.1% (inactive) and 101% (inactive); percent response of DMSO control [3]: 91.9% (inactive) and 102% (inactive); GFP response vs DMSO [4]: 84.8% (inactive) and 103% (inactive); GFP response, % of DMSO [5]: 96.4% (inactive) and 102% (inactive); double positive events [6]: 62.8% and 60.9%; vesicle binding response [6]: 247% (inactive) and 222% (inactive); inhibition [7]: -113% (inactive) and 1.62% (inactive); superoxide response (% of plate) [8]: 106% (inactive); aptamer binding inhibition [9]: 2% (inactive) and -4% (inactive); response [10]: -5.11% (inactive); inhibition [11]: -0.17% (inactive) and -5.67% (inactive); response [12]: 1.16% (inactive) and -26% (inactive); binding (% of control) [13]: 95.8% (inactive) and 103% (inactive); efflux inhibition (fraction of control) [14]: 0.61 (active) and 0.18 (inactive); inhibition [15]: -11% (inactive) and 7% (inactive); differentiation response [16]: 0.24% (inactive) and -3.43% (inactive)

With `COc1ccc2nc(S(=O)Cc3ncc(C)c(OC)c3C)[nH]c2c1` (configuration not stated) as the compound, how does the percent of DMSO control GFP [1] read?
Its percent of DMSO control GFP is 107% (inactive).

What about the GFP response vs DMSO [2] of the same compound?
Its GFP response vs DMSO is 105% (inactive).

What about the percent response of DMSO control [3] of the same compound?
Its percent response of DMSO control is 99.7% (inactive).

And the GFP response vs DMSO [4]?
The GFP response vs DMSO was 95.9% (inactive).

What about the GFP response, % of DMSO [5] of the same compound?
The GFP response, % of DMSO was 97.1% (inactive).

What about the double positive events [6] of the same compound?
Its double positive events is 60.4%.

What about the vesicle binding response [6] of the same compound?
The vesicle binding response was 131% (inactive).

What about the inhibition [7] of the same compound?
Its inhibition is -13.2% (inactive).

What about the superoxide response (% of plate) [8] of the same compound?
Its superoxide response (% of plate) is 84.9% (inactive).

And the aptamer binding inhibition [9]?
The aptamer binding inhibition was 2% (inactive).

And the response [10]?
The response was 24.8% (inactive).

What about the inhibition [11] of the same compound?
Its inhibition is -8.15% (inactive).

What about the response [12] of the same compound?
The response was 0.81% (inactive).

What about the binding (% of control) [13] of the same compound?
Its binding (% of control) is 104% (inactive).

And the efflux inhibition (fraction of control) [14]?
The efflux inhibition (fraction of control) was -0.16 (inactive).

What about the inhibition [15] of the same compound?
Its inhibition is -7% (inactive).

What about the differentiation response [16] of the same compound?
Its differentiation response is 52.5% (active).

Which results are given for `CS(=O)(=O)c1cccc(C(=O)Oc2ccccc2)c1`?
percent of DMSO control GFP [1]: 104% (inactive); GFP response vs DMSO [2]: 97.2% (inactive); percent response of DMSO control [3]: 106% (inactive); GFP response vs DMSO [4]: 82.8% (inactive); GFP response, % of DMSO [5]: 101% (inactive); double positive events [6]: 60.5%; vesicle binding response [6]: 76.6% (inactive); inhibition [7]: 9.92% (inactive); superoxide response (% of plate) [8]: 99% (inactive); aptamer binding inhibition [9]: 3% (inactive); response [10]: -8.78% (inactive); inhibition [11]: -4.57% (inactive); response [12]: -0.27% (inactive); binding (% of control) [13]: 100% (inactive); efflux inhibition (fraction of control) [14]: -0.1 (inactive); inhibition [15]: 3% (inactive); differentiation response [16]: 10% (inactive)

With `O=C1C2CC=C(Cl)CC2C(=O)N1CCc1c[nH]c2ccccc12` (configuration not stated) as the compound, how does the percent of DMSO control GFP [1] read?
Its percent of DMSO control GFP is 90.2% (inactive).

What about the GFP response vs DMSO [2] of the same compound?
The GFP response vs DMSO was 108% (inactive).

And the percent response of DMSO control [3]?
Its percent response of DMSO control is 104% (inactive).

What about the GFP response vs DMSO [4] of the same compound?
The GFP response vs DMSO was 80.9% (inactive).

What about the GFP response, % of DMSO [5] of the same compound?
Its GFP response, % of DMSO is 97.5% (inactive).

What about the double positive events [6] of the same compound?
Its double positive events is 55.5%.

And the vesicle binding response [6]?
The vesicle binding response was 129% (inactive).

And the inhibition [7]?
Its inhibition is 16.2% (inactive).

And the superoxide response (% of plate) [8]?
Its superoxide response (% of plate) is 114% (inactive).

And the aptamer binding inhibition [9]?
Its aptamer binding inhibition is 8% (inactive).

What about the response [10] of the same compound?
The response was -5.28% (inactive).

And the inhibition [11]?
The inhibition was 0.6% (inactive).

What about the response [12] of the same compound?
The response was -1.1% (inactive).

What about the binding (% of control) [13] of the same compound?
The binding (% of control) was 103% (inactive).

And the efflux inhibition (fraction of control) [14]?
The efflux inhibition (fraction of control) was 0.09 (inactive).

And the inhibition [15]?
Its inhibition is 12% (inactive).

What about the differentiation response [16] of the same compound?
The differentiation response was -12.3% (inactive).

With `CC(=O)[C@@]1(O)CC[C@H]2[C@@H]3C[C@H](C)C4=CC(=O)C=C[C@]4(C)[C@@]3(F)[C@@H](O)C[C@@]21C` as the compound, how does the percent of DMSO control GFP [1] read?
Its percent of DMSO control GFP is 102% (inactive).

What about the GFP response vs DMSO [2] of the same compound?
Its GFP response vs DMSO is 134% (inactive).

What about the percent response of DMSO control [3] of the same compound?
Its percent response of DMSO control is 110% (inactive).

What about the GFP response vs DMSO [4] of the same compound?
Its GFP response vs DMSO is 93% (inactive).

And the GFP response, % of DMSO [5]?
Its GFP response, % of DMSO is 95.2% (inactive).

And the double positive events [6]?
The double positive events was 63.3%.

What about the vesicle binding response [6] of the same compound?
The vesicle binding response was 157% (inactive).

What about the inhibition [7] of the same compound?
Its inhibition is 2.58% (inactive).

What about the superoxide response (% of plate) [8] of the same compound?
The superoxide response (% of plate) was 99.4% (inactive).

What about the aptamer binding inhibition [9] of the same compound?
The aptamer binding inhibition was 5% (inactive).

What about the response [10] of the same compound?
Its response is -0.53% (inactive).

What about the inhibition [11] of the same compound?
The inhibition was 32.1% (inactive).

What about the response [12] of the same compound?
The response was -3.11% (inactive).

What about the binding (% of control) [13] of the same compound?
Its binding (% of control) is 101% (inactive).

What about the efflux inhibition (fraction of control) [14] of the same compound?
Its efflux inhibition (fraction of control) is -0.35 (inactive).

What about the inhibition [15] of the same compound?
Its inhibition is 9% (inactive).

And the differentiation response [16]?
The differentiation response was 9.83% (inactive).
